Experimental findings from PubChem BioAssay AID463173 (ICCB-Longwood Screening Facility, Harvard Medical School, 2010) are described below.

About 4,300 (8.3%) of roughly 52,000 compounds were called active. The entries come from a sample that favours actives as a whole. Values without a mark were called inactive. Cut-off read from the data, not from the text of the source: active = survival mostly below about 52% (no sharp cut-off); inactive = mostly above about 56%.

This test deals with DeltatarO mutant. Description: S. aureus survival, RN4220 and DeltatarO strains – OD600, teichoic acid synthesis inhibitors, primary screen (AID 463173). The conditions noted are these: S. aureus RN4220 wild type/DeltatarO growth, OD600, 18 h, active compounds read low, screened at 18.75 µg/mL (by protocol).
In the case of `CC(=O)N(Cc1cccnc1)Cc1cc2cc3c(cc2[nH]c1=O)OCCO3`, the survival was 84%.
In the case of `Cc1ccc(-c2nc(CSc3nnc(C)n4c3cc3occc34)c(C)o2)cc1`, the survival was 72%.
The value for `CCOC(=O)c1cnc2c(CC)cccc2c1NCCO` was 95%; that for `Cc1ccc2c(c1)c(=O)c1ccccc1n2CCCC(=O)Nc1cc(Cl)ccc1C` was 113%; that for `COc1ccc(CCn2cc3c(c2-c2ccccc2Br)c(=O)n(C)c(=O)n3C)cc1OC` was 67%.
For `COc1ccc(CNC(=O)c2ccc(-c3nc(CSc4ccc(C)cc4)c(C)o3)cc2)cc1OC` the value was -1% (active); for `CCc1ccc(Cn2c(CNS(=O)(=O)c3ccc([N+](=O)[O-])cc3)nc3cccnc32)cc1`, 8% (active).
On to `C#CCOc1ccc(-c2nnc(Nc3ccc(NC(C)=O)cc3)c3ccccc23)cc1`, for which the survival was 60%.
On to `O=C(Cc1ccccc1)Nc1c(C(=O)Nc2ccccc2F)oc2ccccc12`, for which the survival is 83%.
As for `CCc1ccc(CNC(=O)c2ccc3nc(C(C)C)oc3c2)cc1`, the survival was 82%.
For `CCN(C(=O)CCc1nc(-c2ccc(C)cc2)no1)c1cc(C)ccc1C` the value was -4% (active); for `CSc1ccc(CCNC(=O)C2CCN(c3ncnc4c3nc3n4CCCCC3)CC2)cc1`, 79%.
For `Cc1nc2ccn(Cc3cccs3)c(=O)c2cc1C(=O)NCc1ccc(Br)cc1` the value was 70%; for `COc1cc(NC(=O)CCc2c(C)nc3c4c(C)cc(C)nc4nn3c2C)cc(OC)c1`, 74%.
For `CC1(c2ccccc2)CC(C)(C)N(C(=O)c2cccc(Cl)c2)c2ccccc21` (configuration not stated) the value was 8% (active).
For the molecule `CC(C)(CC(=O)NCc1ccc(Cl)cc1Cl)CC1=NS(=O)(=O)c2ccccc2N1`, the survival was 75%.
In the case of `COc1ccc(OC)c(NC(=O)c2cc(C3CC3)nc3c2c(C)nn3-c2ccc(C)cc2)c1`, the survival is 64%.
Take `COc1cc(-c2noc(CCC(=O)Nc3cc(C)ccc3C)n2)cc(OC)c1OC`: the survival is 81%.
With `Nc1ccc(Cc2nc3ccccc3[nH]2)cc1`, the survival is 86%.
For the molecule `CCc1ccc(NC(=O)NCCc2c(C)nn(C)c2C)cc1`, the survival was 72%.
On to `O=C(NC1=NCCS1)c1ccccc1`, for which the survival was 101%.
For the molecule `CC(CNC(=O)CN1C(=O)c2cccnc2Oc2ccc(Cl)cc21)c1ccccc1` (configuration not stated), the survival is 90%.
With `Cc1ccc(CNC(=O)C(=O)NCC(c2ccco2)S(=O)(=O)c2cccs2)cc1` (configuration not stated), the survival was 101%.
In the case of `O=C(NCCc1csc(-c2cccc(F)c2)n1)c1ccco1`, the survival is 94%.
For the molecule `CC1CCc2nc(NC(=O)COc3ccc(C(C)(C)C)cc3)sc2C1` (configuration not stated), the survival is 80%.
Regarding `Cn1c(=O)n(CCc2ccccc2)c(=O)c2c1nc1n2CCN1c1ccc(Cl)cc1`, the survival is 76%.
On to `COC(=O)CC(=O)CSc1nc(C)cc(C(F)(F)F)c1C#N`, for which the survival is 83%.
As for `COC(=O)c1c(NC(=O)COc2cccc(C(F)(F)F)c2)sc2c1CCCC2`, the survival is 49%.
In the case of `O=C(Nc1ccc2ncccc2c1)c1ccccc1`, the survival is 94%.
For `O=C(Nc1nnc(S(=O)(=O)N2CCCC2)s1)c1ccc(F)cc1` the value was 111%; for `CCc1ccc(-c2nn(CC(=O)Nc3ccccc3C)c3c2cnc2ccc(C)cc23)cc1`, 70%; for `Cc1ccc(-c2noc(-c3ccc(NCc4ccco4)c([N+](=O)[O-])c3)n2)cc1`, 98%.
For `COc1ccc(CNc2nc(-c3ccc(Cl)cc3)nn2C(=O)c2ccccc2)cc1`, the survival is 36% (active).
`O=C(O)/C=C/C(=O)Nc1ccc(-c2nc3ccccc3o2)cc1`: the survival was 74%.
On to `CC(C)CNS(=O)(=O)c1ccc(N2CCCCS2(=O)=O)cc1`, for which the survival was 82%.
Take `CCOC(=O)c1sc(NC(=O)C2c3ccccc3Oc3ccccc32)c(C(=O)OCC)c1C`: the survival is 124%.
For the molecule `O=C1CS/C(=N/c2nc(-c3ccccc3)cs2)N1`, the survival was 83%.
For `CCC1CCCCN1C(=O)CSc1nc2c([nH]c3ccccc32)c(=O)n1-c1cccc(OC)c1` (configuration not stated) the value was 66%; for `CCc1cccc(Nc2c3c(nc4ncnn24)CCC3)c1`, 95%; for `COc1ccc(-c2nc3ccccc3s2)cc1NC(=O)c1cc2ccccc2o1`, 38% (active).
The value for `Cc1ccc(CNC(=O)CN2C(=O)CSc3c2c(C)nn3-c2ccccc2)cc1` was 89%; that for `CCOC(=O)CN1C(=O)c2cccnc2Oc2ccccc21` was 87%; that for `Cc1cccc(NCc2nc3ccccc3n2CCOc2ccccc2C)c1` was 3% (active).
In the case of `CCOC(=O)C1CCCN(C(=O)c2ccc3c(c2)N(Cc2ccccc2)C(=O)c2ccccc2S3=O)C1` (configuration not stated), the survival is 120%.
The value for `CCCCOc1ccc(Cn2c(=O)oc3ccc(C)cc32)cc1OC` was 36% (active); that for `COc1ccc(CNC(=O)c2cc3cc4ccc(C)cc4nc3o2)cc1` was 74%; that for `N#Cc1nc2c(nc1C#N)-c1ccccc1C2=O` was 19% (active).
For `CCc1nn(CCCC(=O)NCc2ccc(OC(C)C)cc2)c(=O)c2cc3occc3n12`, the survival is 77%.
On to `CCOc1ccc(-c2cc(C)n3nc(C(=O)Nc4cc(Cl)ccc4O)cc3n2)cc1`, for which the survival was 62%.
Take `CCN(CC)c1ccc(CNCCCSc2nnnn2C)cc1`: the survival is 88%.
For the molecule `CCc1ccc(-c2cn3c(n2)sc2cc(C(=O)NCCCc4ccccc4)ccc23)cc1`, the survival was 70%.
In the case of `COc1ccc(OCc2ccc(-c3nc(C#N)c(NCc4cccnc4)o3)o2)cc1`, the survival is 56%.
On to `CC(=O)c1ccc(NC(=O)CCc2nc(-c3ccc(C)cc3)no2)cc1`, for which the survival was 67%.
In the case of `COc1cc2c(cc1OC)C(COc1ccc3c(C)cc(=O)oc3c1)N(C(=O)Cc1ccc(F)cc1)CC2` (configuration not stated), the survival is 80%.
For `CCN(CC)c1ccc(NC(=O)c2sc3ccccc3c2Cl)cc1`, the survival is -2% (active).
With `CCOC(=O)c1c(C)oc2ncnc(N3CCN(c4ccccc4)CC3)c12`, the survival was 89%.
In the case of `CCCCN(CCCC)CCNC(=O)CN1C(=O)CSc2ccc(S(=O)(=O)N3CCOCC3)cc21`, the survival was 92%.
For `COc1ccc(S(=O)(=O)NCCc2nnc3ccc(SCC(=O)Nc4cc(C)cc(C)c4)nn23)cc1` the value was 63% (active); for `Cc1ccccc1C(=O)Nc1cccc(OCc2cc(=O)n3c4c(sc3n2)CCCC4)c1`, 101%.
`COCCCNc1nc2c(-c3ccccc3)nnn2c2ccccc12`: the survival is 78%.
`O=C(CCn1nnc2ccccc21)N1CCC(O)(c2cccc(F)c2)CC1`: the survival was 81%.
Take `Cc1ccc(NC(=O)CSc2nc(-c3ccco3)cc(C(F)(F)F)n2)cc1C`: the survival was 33% (active).
For `CCOc1ccc(CCNC(=O)c2cn(C)c3ccc(S(=O)(=O)N4CCOCC4)cc3c2=O)cc1OCC`, the survival was 56% (active).
Turning to `COC(=O)C(C)Sc1cc(C)c2ccccc2n1` (configuration not stated), the survival is 76%.
As to `O=C1CN(C(=O)c2ccc(S(=O)(=O)N3CCCCC3)cc2)C(c2ccc(F)cc2)c2cc(Cl)ccc2N1` (configuration not stated), the survival was 62%.
As for `CCOc1ccccc1NC(=O)CN(CCc1ccccc1)S(=O)(=O)c1ccc(C)cc1`, the survival was 106%.
For the molecule `CCOc1ccccc1C(=O)Nc1ccccc1`, the survival was 65%.
The value for `O=C(Cn1cc(S(=O)(=O)Cc2cccc(Cl)c2)c2ccccc21)NCc1ccccc1Cl` was 91%; that for `COc1ccc(C)cc1NC(=O)c1cc(S(=O)(=O)NCCC2=CCCCC2)ccc1F` was 105%; that for `COc1ccc(OC)c(CCNC(=O)c2cc3c(s2)-c2c(C)cccc2OC3)c1` was 79%.
For `CCc1ccc(S(=O)(=O)c2nnn3c2nc(N2CCC(C(N)=O)CC2)c2cc(Cl)ccc23)cc1`, the survival was 69%.
For the molecule `Cc1ccc(NC(=O)Cn2nnc3sc4c(c3c2=O)CCCC4)c(C)c1`, the survival was 86%.
Turning to `Cc1ccccc1OCC(=O)Nc1ccc(-c2nc3ncccc3o2)cc1`, the survival is 60%.
As for `CCOC(=O)c1ccccc1NC(=O)CSc1nnc(CC)n2c1cc1occc12`, the survival is 63%.
With `Cc1ccc(NC(=O)c2oc3ccccc3c2NC(=O)c2cc3ccccc3o2)cc1`, the survival was 94%.
Take `CCCc1cnc2c(c1SCC(=O)Nc1c(C)cc(C)cc1C)c(=O)n(C)c(=O)n2C`: the survival was 94%.
On to `COc1ccc(N2CCN(C(=O)C(C)n3c(=O)cc(C(F)(F)F)c4c(C)nn(C)c43)CC2)cc1` (configuration not stated), for which the survival is 97%.
For `O=C(NCc1ccccc1Cl)c1c2c(nc3ccccc13)C(=O)N(C1CCCCC1)C2`, the survival is 92%.
For `CCC1Oc2ccccc2N(CC(=O)NCc2cc(OC)ccc2OC)C1=O` (configuration not stated) the value was 85%.
In the case of `Cc1cc(C)c(S(=O)(=O)N2CCC(N3CCN(Cc4ccccc4)C(=O)C3=O)CC2)c(C)c1`, the survival was 68%.
The value for `Cc1ccc(-c2nc3sc(CCNS(=O)(=O)c4cc(F)ccc4F)c(C)n3n2)cc1` was -2% (active); that for `CCC(C)n1c(SCC(=O)Nc2ccccc2C(=O)OC)nc2ccsc2c1=O` (configuration not stated) was 17% (active); that for `CN(Cc1ccccc1)c1ccc(-c2nc(-c3ccncc3)no2)cc1[N+](=O)[O-]` was 63%.
In the case of `Nc1nnc(CCc2ccccc2)s1`, the survival was 80%.
Regarding `COc1cc(C2C(C(=O)OCC(C)C)=C(C)N=C3SCCC(=O)N32)ccc1OCc1ccccc1` (configuration not stated), the survival is 46% (active).
In the case of `O=C(c1ccccc1Cl)N1CCC(c2nc3ccccc3s2)CC1`, the survival is 57%.
On to `O=C(Cn1c(=O)n(-c2ccccc2)c(=O)c2ccc(C(=O)NCc3ccc4c(c3)OCO4)cc21)Nc1ccc(Br)cc1F`, for which the survival is 117%.
Regarding `CCCOc1ccc(C(=O)Nc2cc(-c3nc4ccccc4[nH]3)ccc2C)cc1`, the survival was 44% (active).
In the case of `CCOc1ccc(NC(=O)c2oc3ccccc3c2NC(=O)C(C)(C)C)cc1`, the survival is 38% (active).
Consider `CCOC(=O)c1sc(NC(=O)c2cc(-c3ccc(F)cc3)on2)c(C(=O)OCC)c1C`, for which the survival was 65%.
Take `Cc1cccc(-n2cc(-c3ccccc3)nc2SCC(=O)Nc2ccccc2Cl)c1`: the survival was 115%.
On to `COc1ccc(NC(=O)NCC2CCN(Cc3ccccc3F)CC2)c(OC)c1`, for which the survival was 96%.
